High-throughput results deposited in PubChem BioAssay by National Center for Advancing Translational Sciences (NCATS).
A selection: hits, their analogues and other compounds. The true share with any hit is near 6.4%.
KinaseGlo FLuc – counter-screen: inhibitors of Kinase-Glo firefly luciferase. Kinase-Glo luciferase, ATP luminescence, 8 min. Potency, µM (titrated, usually from 38.3 µM), most hits filed as inhibitors. 200,000 tested, 0.28% active; further: nearly all actives have a fitted effect of over 60% in size
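Kinase-Glo luciferase light output from ATP and luciferin was measured with 10 uM ATP, within the enzyme's linear range. Buffer: 50 mM imidazole pH 7.2, 50 mM KCl, 7 mM MgCl2, 0.01% Tween 20, 0.05% BSA; luminescence read after 8 min at ambient temperature.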
Gal4-VP16 FLuc – inhibits Gal4-VP16 luciferase reporter, ROR gamma counter-screen. Drosophila S2 Gal4-VP16 UAS-luciferase, luminescence, 20 h. Potency, µM (top dose mostly 53.6 µM), actives largely listed as inhibitors. 310,000 tested, 3.5% active;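 further: Gal4-VP16 expression switched on by copper sulfate through the metallothionein promoter; nearly all actives have a fitted effect of over 50% in size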
RORg inh – blocks mouse ROR gamma transcriptional activity; Drosophila S2 Gal4-RORgamma UAS-luciferase reporter, 20 h; 310,000 tested, 5.4% active; Potency, µM (doses to about 53.6 µM), usual class: inhibitors; AID 2551; P51450; further: nearly all actives have a fitted effect of over 60% in size
Target sequence (P51450 whole entry, looked up, the tested form may be a part): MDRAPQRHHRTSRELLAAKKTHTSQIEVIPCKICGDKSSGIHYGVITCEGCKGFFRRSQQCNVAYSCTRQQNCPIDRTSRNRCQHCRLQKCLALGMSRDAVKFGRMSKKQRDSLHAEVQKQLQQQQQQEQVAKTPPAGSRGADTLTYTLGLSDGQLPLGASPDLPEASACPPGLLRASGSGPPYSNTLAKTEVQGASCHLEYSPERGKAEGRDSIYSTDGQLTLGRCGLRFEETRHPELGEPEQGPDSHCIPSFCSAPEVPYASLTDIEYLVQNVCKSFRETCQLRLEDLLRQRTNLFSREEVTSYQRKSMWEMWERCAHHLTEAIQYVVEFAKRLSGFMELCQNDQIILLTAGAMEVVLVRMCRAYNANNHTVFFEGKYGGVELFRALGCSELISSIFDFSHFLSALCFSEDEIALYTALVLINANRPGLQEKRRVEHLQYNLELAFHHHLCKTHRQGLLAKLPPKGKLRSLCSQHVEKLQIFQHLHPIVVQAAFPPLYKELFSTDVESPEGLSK
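Read-out: Photinus luciferase luminescence; inhibitors lower reporter signal. Insect Schneider cells with Gal4-ROR gamma fusion under metallothionein promoter, UAS reporter; 700 uM final copper sulfate induction, 20 hr, ambient temperature.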
Of the large screens only hits and unclear results are named; the others gave an inactive call; ! = not active in a repeat. The call rests on the fitted dose curve; in most records, active means well fitted curve in the direction sought with a large enough effect; inconclusive means small, poorly fitted or top-dose-only effect, or another doubt; inactive means no such curve, though single readings can be large; an effect the other way counts as inactive or inconclusive.

Cc1ccc(C(=O)N2CCN(S(=O)(=O)c3cc(Br)ccc3Br)CC2)o1	none (no result: KinaseGlo FLuc)
COc1ccccc1OCC(=O)Nc1ccncc1	none (no result: KinaseGlo FLuc)
NNC(=O)COc1cccc2cccnc12	RORg inh inconclusive
CN(c1ccccc1)S(=O)(=O)c1ccc(C(=O)Nc2nnc(C3CC3)s2)cc1	none (no result: KinaseGlo FLuc)
Cc1cnc(NC(=O)Cc2ccccc2Cl)s1	none (no result: KinaseGlo FLuc)
NC(C(=O)O)c1nn[nH]n1 (centres undefined)	none (no result: KinaseGlo FLuc)
COc1ccccc1Nc1nc(C)cs1	Gal4-VP16 FLuc inconclusive, RORg inh 11.2µM!
O=C(O)COc1ccccc1/C=N/NC(=O)CSc1nc2ccccc2n1Cc1ccccc1Cl	none (no result: KinaseGlo FLuc)
Cc1cc(NC(=O)c2ccc(C)c([N+](=O)[O-])c2)no1	RORg inh 6.31µM (no result: KinaseGlo FLuc)
CC(C)(C)OC(=O)CNC(=O)c1nc[nH]c1C(=O)N1CCN(C(=O)OC(C)(C)C)CC1	none (no result: KinaseGlo FLuc)
COc1ccc(CC(=O)NNc2ncnc3c2cnn3-c2ccc(C)cc2)cc1	Gal4-VP16 FLuc inconclusive (no result: KinaseGlo FLuc)
CCn1c2ccccc2c2cc(NC(=O)CSc3nccc(=O)[nH]3)ccc21	none
CCN(CC)CCCNc1nc2cc(OC)c(OC)cc2c2nc(-c3ccccc3)nn12	Gal4-VP16 FLuc inconclusive, RORg inh 10µM
Cc1ccccc1NC(=O)NCc1ccc2c(c1)OCO2	none
CCOc1ccc(OCC(=O)Nc2nccs2)cc1	KinaseGlo FLuc 11.2µM, RORg inh 12.6µM
C/C(=N\NC(=O)c1nnn(-c2nonc2N)c1CN1CCCCC1)c1ccccc1O	Gal4-VP16 FLuc inconclusive, RORg inh 6.3µM (no result: KinaseGlo FLuc)
CC(C)(C)CC(=O)NC(=S)Nc1ccccc1C(F)(F)F	Gal4-VP16 FLuc 20µM, RORg inh 3.16µM
O=C(COc1ccc(Cl)cc1)Nc1ccc2c(c1)CCC2	RORg inh inconclusive
O=C1/C(=C/c2cccs2)NC(=S)N1C1CC1	Gal4-VP16 FLuc inconclusive, RORg inh 7.1µM
Oc1[nH]c2ccccc2c1N=NC(=S)N1CCOCC1	Gal4-VP16 FLuc 2.8µM, RORg inh 0.1µM (no result: KinaseGlo FLuc)
O=C(Nc1ncc(Cc2cccc(Cl)c2)s1)c1cccs1	Gal4-VP16 FLuc 16µM, RORg inh 7.1µM
Clc1ccc(N=C2SCCS2)cc1	none (no result: KinaseGlo FLuc)
CCN1CCN(Cc2ccc(NC(=O)c3ccc(C)c(NC(=O)c4cccc(-c5cn[nH]c(=O)c5)c4)c3)cc2C(F)(F)F)CC1	none (no result: KinaseGlo FLuc)
CCOc1ccc(NC(=O)CN2CC(c3ccccc3)CC2=O)cc1 (centres undefined)	RORg inh inconclusive
O=C(N/N=C/c1coc2ccccc2c1=O)c1cccc([N+](=O)[O-])c1	none
Cc1cc2sc(C)[n+](CCCOS(=O)(=O)O)c2cc1C	none (no result: Gal4-VP16 FLuc, RORg inh)
CCOc1ccc(NC(=O)CNC(=O)c2nn(-c3ccc(OC)cc3)c(=O)c3ccccc23)cc1	RORg inh inconclusive (no result: KinaseGlo FLuc)
Cc1cc(C)c(C#N)c(SCc2nnc(-c3ccccc3)o2)n1	Gal4-VP16 FLuc inconclusive, RORg inh inconclusive
CCC1CCCCN1C(=O)COc1ccc(F)cc1 (centres undefined)	none
CCc1c(C)sc(NC(=S)NC(C)C2CCCO2)c1C(=O)OC (centres undefined)	Gal4-VP16 FLuc 10µM, RORg inh 16µM
Cc1cccc(C)c1NC(=O)CNCC(=O)N(C)C	none
CCC(C(=O)NC(C)c1ccccc1)C(=O)NC(C)c1ccccc1 (centres undefined)	none (no result: KinaseGlo FLuc)
S=c1[nH]nc(C2CCCCC2)n1Cc1ccccc1	Gal4-VP16 FLuc 7.1µM, RORg inh 2.5µM
CCNC(=S)NCc1ccc2c(c1)OCO2	none
Cc1ccc(Nc2nc3ccccc3c(=O)s2)cc1	Gal4-VP16 FLuc 11.2µM, RORg inh 6.31µM
O=C(CSc1ccc(-c2cccnc2)nn1)c1ccc([N+](=O)[O-])cc1	none
CCCCNC(=O)c1ccccc1NC(=O)CCC	none
CC1(C)CC2(C)OC(=N)C1(C#N)C2(C#N)C#N (centres undefined)	Gal4-VP16 FLuc inconclusive, RORg inh 7.9µM (no result: KinaseGlo FLuc)
C/C(=N\O)c1c(O)cc(-c2ccccc2)n(-c2ccccc2)c1=O	RORg inh inconclusive (no result: KinaseGlo FLuc)
Cc1nc2sc3c(c2c(=O)[nH]1)CCCC3	none
Oc1ccc(/C=C/c2cnccn2)cc1	none (no result: KinaseGlo FLuc)
COc1ccc(C(=O)Nc2ccc(OC)c([N+](=O)[O-])c2)cc1Br	none
CCOc1cccc(N(C(=O)CNC(=O)c2ccco2)C(C(=O)NCC2CCCO2)c2ccccc2)c1 (centres undefined)	none (no result: KinaseGlo FLuc)
C/C(=N\Nc1cc(C)nc(-c2ccccc2)n1)c1cccc([N+](=O)[O-])c1	RORg inh inconclusive
S=c1[nH]ccn1-c1cccc(Cl)c1	Gal4-VP16 FLuc inconclusive, RORg inh 13µM
CC(=O)n1cc(C(C[N+](=O)[O-])SCCN)c2ccccc21 (centres undefined)	Gal4-VP16 FLuc inconclusive, RORg inh 12.6µM
CCOc1cc(/C=N/NC(=O)c2ccc3c(c2)OCCO3)cc(Br)c1O	RORg inh inconclusive (no result: KinaseGlo FLuc)
CCc1ccc2c(c1)C1(C(=O)N2)N2CCCC2C(C(=O)c2ccc3ccccc3c2)C12C(=O)Nc1ccccc12 (centres undefined)	Gal4-VP16 FLuc inconclusive, RORg inh inconclusive
CCN(c1ccccc1)S(=O)(=O)c1ccc(C(=O)Nc2nnc(-c3ccco3)o2)cc1	RORg inh 0.1µM
CCC1CCCCN1C(=O)COc1c(Br)cc(Br)c2cccnc12 (centres undefined)	Gal4-VP16 FLuc inconclusive, RORg inh 13µM
Cc1cccc2c1-c1sc(C(=O)Nc3nccs3)cc1CO2	Gal4-VP16 FLuc 5.6µM, RORg inh 4.5µM
COc1cccc(/C=C(\C)C(=O)c2c(C)cc(C)[nH]c2=O)c1OC	none (no result: KinaseGlo FLuc)
CCCCCCC1(C)NC(=S)N(c2ccccc2)N1 (centres undefined)	RORg inh 7.1µM
CCc1nnc(NC(=O)c2ccc(N(C)S(=O)(=O)c3ccccc3)cc2)s1	RORg inh inconclusive
COc1ccccc1NC(=S)N1CCCc2ccccc21	RORg inh 2.82µM
O=C(N/N=C/c1cccnc1)c1ccc(F)cc1	none (no result: KinaseGlo FLuc)
O=C(Nc1cccc(-c2nn[nH]n2)c1)c1ccc(Cl)s1	none (no result: KinaseGlo FLuc)
CCC(=O)Oc1ccc(C2NC(=O)c3ccccc3O2)cc1OC (centres undefined)	none (no result: KinaseGlo FLuc)
COC1=C(Nc2ccccc2OC)C(=O)c2ccccc2C1=O	none (no result: KinaseGlo FLuc)
O=C(N/N=C/c1ccc(Cl)s1)c1ccccc1[N+](=O)[O-]	Gal4-VP16 FLuc 7.08µM, RORg inh 6.31µM (no result: KinaseGlo FLuc)
CCOc1ccc(NC(=O)CN(C)C(=O)c2ccc(=O)[nH]c2)cc1OCC	RORg inh 11µM (no result: KinaseGlo FLuc)
COc1ccccc1CCC(=O)Oc1ccc(C#N)cc1OC	Gal4-VP16 FLuc 11.2µM, RORg inh inconclusive (no result: KinaseGlo FLuc)
Cc1ccc(C(=O)NC2CCCCCCC2)c(Cl)c1	Gal4-VP16 FLuc 8.91µM, RORg inh 7.08µM (no result: KinaseGlo FLuc)
Cn1c(=O)c2ccccc2n(Cc2ccccc2Cl)c1=O	RORg inh inconclusive (no result: KinaseGlo FLuc)
CCOc1ccc(/C=N/Nc2nc(C)cs2)c(O)c1	Gal4-VP16 FLuc 2.2µM, RORg inh 1.4µM (no result: KinaseGlo FLuc)
O=C(O)CCC(=O)c1ccc2c(c1)OCCCO2	RORg inh inconclusive
O=C(CO/N=C/c1ccccc1O)N1CCc2ccccc21	none
O=C(OCn1ncc(Cl)c(Cl)c1=O)c1cccc(C(F)(F)F)c1	none
